# Test results taken from the supplement of paper PMC10941209.
# Unmarked numbers belong to inactive results.
# System: Toxoplasma gondii RH 2F1 tachyzoites (intracellular in HFF)
# Test: parasite survival relative to DMSO control; higher = less antiparasitic activity, active = 20 or less
# Conditions: 1 µM; 72 h
# Method in brief: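 Survival is the β-galactosidase-derived signal from intracellular Toxoplasma gondii RH-2F1 tachyzoites, expressed as a percentage of infected wells treated with DMSO. HFF cells (5 × 10^3 cells/well, 96-well plates) were infected with 5 × 10^3 parasites in D2 medium for 3 h and then treated with compound at 1 μM for 72 h at 37°C in 5% CO2. After lysis, CPRG was added and absorbance at 570 nm was read at 30 min, with 2 or more biological replicates.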
row,SMILES,parasite survival
1,Nc1nc(C(F)(F)F)cc2c1[nH]c(=O)n2Cc1ccccc1,49.1%
2,COc1ccc(-n2cnc3cc(NCc4ccco4)ccc32)cc1,35%
3,C[C@@]1(O)[C@H](O)[C@@H](CO)O[C@H]1n1ccc2c(N)ncnc21,58.6%
4,CCN(CC)CCn1c(=N)n(CC(O)COc2ccc(Cl)cc2Cl)c2ccccc21 (centres undefined),26.7%
5,Nc1nnc(-c2ccc(Cl)cc2)s1,59.9%
6,CO[C@@]1(NC(=O)Cc2cccs2)C(=O)N2C(C(=O)O)=C(COC(N)=O)CS[C@@H]21,61.6%
7,Nc1nc2c(ncn2COC(CO)CO)c(=O)[nH]1,80%
8,O=C(Nc1ccc(-c2ccccc2)cc1)C1=C(O)C(Cc2ccccc2)OC1=O (centres undefined),54.1%
9,O=c1[nH]cnc2c1ncn2[C@H]1CC[C@@H](CO)O1,79.3%
